In article PMC12136788:
In all, about 24,000 sequences were measured (“enrichment r”: median about 0.99, highest 2% from about 3.7 on). Only a selection was taken, and the highest values are over-represented in it overall.

B1: chr18:90710673:90710674:+_ENSMUSG00000024614_ENSMUST00000025515|mus_mus|motif|central (ssRNA)
RNA: GGGAGUUCUACAGUCCGACGAUCACCUAAUAAAAAUUCUGAAAUUAGCUAAAAUGAAGGCAUCAAAAUUAACAAAUGAUCGGUAGUAAACAUUAUCACAAAAUACCCACUCUUAGACACGACUGCAUUCUGAUGAAAGAUGCGCAACAGAGGAUUGAGCAUCA
B2: chr2:176857141:176857142:-_ENSG00000144320_ENST00000272748|hu_mus|motif|central (ssRNA)
RNA: GGGAGUUCUACAGUCCGACGAUCUUUUUGCAAUCUCUGAUUUUUUUCUCUAAAUUCUUCCAAUGCUUGAAUUUCCUUAUCGGUAUUUUCUAGAACUUCUACUGUUGAAGGUUUUGCCCUCCAUCGAGAAAAUAAUCCACCCAUCAACAGAGGAUUGAGCAUCA
B3: 47141246_47141366_1218_CDS_ENSMUSG00000038291_ENSMUST00000170416|mouse|control|control (ssRNA)
RNA: GGGAGUUCUACAGUCCGACGAUCUUCUUCCUCACGCAUGAGCUUCUCAUACAGGUCGCUGACGAGGAAGGAGGGGUAAUACCGCUCCCUCAGCACCUCGGACACAUCGGCUUGGAUUUUGCUGAACACCUCGAUGCCUCUGUUCAACAGAGGAUUGAGCAUCA
B4: chr17:26875717:26875718:-_ENSG00000109103_ENST00000335765|hu_mus|FALSE|FALSE (ssRNA)
RNA: GGGAGUUCUACAGUCCGACGAUCACGGAUCUUGAACCUGACGAAGUCAAUCUUGUAGAUAUUUUCCUCAGGGGAGCACAGGUAGUCACCCGUGAUCCGCUGCAGCCCCAGCACAUCCUCCGGCCCGAUGGGCUGCUUGCCCUGCAACAGAGGAUUGAGCAUCA
B5: 230825810_230827160_2020_CDS_ENSG00000135775_ENST00000366669|human|control|control (ssRNA)
RNA: GGGAGUUCUACAGUCCGACGAUCGUUUAAUACAUCUGACACGGUUUCAUAGUACUUAUGAGUGCUUUCACUGAGAGUGCCUUCUAGCCACUGCUGAAUUAUUGCUUGUUUGAGCUUAUCCUUGUGUCCGCUCUGAAGCUGGAACAACAGAGGAUUGAGCAUCA
B6: chr2:242098653:242098654:+_ENSG00000115685_ENST00000406106|hu_mus|FALSE|FALSE (ssRNA)
RNA: GGGAGUUCUACAGUCCGACGAUCAUCAUAGAGAUCCAGUUCUCGAAGACUCUGCAGUUCUUCCAGGUUUUCAAUGCAUUUAAUUAGGUUUUGACGAAGGCAGAGUGACUUCACUUUCUUUAGCACCUCCAAGCCUUCAAUCUUCAACAGAGGAUUGAGCAUCA

Target: T1, UNK ZnF1-3 (human, UniProt Q9C0B0 31-174)
T1 sequence: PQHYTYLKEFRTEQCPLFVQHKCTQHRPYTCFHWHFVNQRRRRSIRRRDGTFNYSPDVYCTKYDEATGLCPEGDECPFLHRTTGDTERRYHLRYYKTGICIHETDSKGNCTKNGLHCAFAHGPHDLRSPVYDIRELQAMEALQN
Assay: nsRBNS (natural sequence RNA bind-n-seq); RBNS binding buffer (assumed for nsRBNS): 25 mM Tris pH 7.5, 150 mM KCl, 3 mM MgCl2, 0.01% Triton X-100, 500 ug/ml BSA, 20 U/ml SUPERase-In, 4 C; UNK is unkempt and MSI1 is Musashi-1; names of the RNAs are library labels; protein concentration not given here; high values mean tight binding

| Binder | binding signal |
| --- | --- |
| B1 | 1.85 enrichment R |
| B2 | 0.366 enrichment R |
| B3 | 0.729 enrichment R |
| B4 | 0.51 enrichment R |
| B5 | 0.468 enrichment R |
| B6 | 0.6 enrichment R |
